Results filed as inconclusive are left out. Active and inactive are the calls of the source. The call rests on the fitted dose curve; in most records, active means well fitted curve in the direction sought with a large enough effect in the repeat runs; inconclusive means weak or mixed curves; inactive means no such curve, though single readings can be large; an effect the other way counts as inactive or inconclusive.
Tests used:
[1] = Caspase-3/7 induction in HepG2 cells by small molecules, qHTS assay (AID 1346978); further: on the % scale 0 is the no-effect control and ±100 the full control effect; nearly all actives have a fitted effect of over 15% in size
Summary of the method: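 Wild-type HepG2 cells, 2,000/well, settled 5 hr at 37 C and 5% CO2, then compound-treated for 17 hr; caspase-3/7 activity read by luminescent Caspase-Glo 3/7 after 30 min at room temperature.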

[2] = Caspase-3/7 induction in CHO-K1 cells by small molecules, qHTS cell viability counter screen (AID 1346979); further: nearly all actives have a fitted effect of over 35% in size; further: potency means the concentration at half of the fitted maximal effect
Summary of the method: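 Following a 5hr settling period, CHO-K1 cells at 1,500 per well received DMSO-dissolved compounds. Cell viability was quantified 16hr later by CellTiter-Fluor fluorescence, measured after 1hr with reagent at 37C.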

[3] = Caspase-3/7 induction in HepG2 cells by small molecules, qHTS cell viability counter screen (AID 1346981); further: nearly all actives have a fitted effect of over 30% in size; further: potency means the concentration at half of the fitted maximal effect; on activity change, negative = cytotoxicity: series mostly up to about 92 µM; on the % scale 0 is the no-effect control and ±100 the full control effect
Summary of the method: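 Fluorescence read-out of live-cell protease activity (CellTiter-Fluor) after 1 hr with reagent. This was measured in the same wells as the caspase-3/7 luminescence, on HepG2 cells exposed to DMSO-dissolved compounds for 16 hr at 37 C.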

[4] = target: Nuclear receptor subfamily 1 group I member 2 (Homo sapiens) (UniProt O75469); assay: Human pregnane X receptor (PXR) small molecule agonists, qHTS assay (AID 1346982); further: nearly all actives have a fitted effect of over 35% in size; further: potency means the concentration at half of the fitted maximal effect
Summary of the method: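 HepG2 PXR-Luc reporter line, 5% charcoal-stripped FBS; 5 hr pre-incubation, compound (DMSO) 24 hr at 37 C/5% CO2; ONE-Glo 30 min RT; luminescence read-out.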

[5] = target: Cytochrome P450 2C9 (Homo sapiens) (UniProt P11712); assay: Cytochrome P450 Family 2 Subfamily C Member 9 (CYP2C9) small molecule antagonists: luciferase reporter qHTS assay (AID 1671198); further: nearly all actives have a fitted effect of over 50% in size; further: potency means the concentration at half of the fitted maximal effect; on activity change, negative = inhibition: series mostly up to about 120 µM; on the % scale 0 is the no-effect control and ±100 the full control effect
Summary of the method: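 P450-Glo proluciferin substrate with CYP2C9 enzyme; 10 min RT preincubation, then NADPH regeneration 1 h at 37C; luciferin detection reagent 20 min RT, luminescence in relative luminescence units.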

[6] = target: Cytochrome P450 1A2 (Homo sapiens) (UniProt P05177); assay: Cytochrome P450 Family 1 Subfamily A Member 2 (CYP1A2) small molecule antagonists: luciferase reporter qHTS assay (AID 1671199); further: nearly all actives have a fitted effect of over 50% in size; further: potency means the concentration at half of the fitted maximal effect; on activity change, negative = inhibition: series mostly up to about 120 µM; on the % scale 0 is the no-effect control and ±100 the full control effect
Summary of the method: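 Luminescence readout (relative luminescence units) after luciferin detection reagent, 20 min RT. Preceded by 1 h room-temperature CYP1A2 reaction with NADPH regeneration solution following 10 min compound preincubation with enzyme and proluciferin substrate. Furafylline positive control.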

[7] = target: Voltage-gated inwardly rectifying potassium channel KCNH2 (Homo sapiens) (UniProt Q12809); assay: Human Ether-a-go-go-Related Gene (hERG) channel small molecule antagonists: fluorescence cell-based qHTS assay (AID 1671200); further: nearly all actives have a fitted effect of over 50% in size; further: potency means the concentration at half of the fitted maximal effect;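 on activity change, negative = inhibition: hERG-expressing U2OS cells given a thallium stimulus after FluxOR II dye loading; series mostly up to about 77 µM; on the % scale 0 is the no-effect control and ±100 the full control effect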
Summary of the method: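 In this thallium-flux screen, overnight-cultured U2OS cells bearing the channel are dye-loaded in darkness for an hour, rested 10 min at room temperature, and then monitored kinetically at 480/540 nm for two minutes post-stimulus.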

[8] = Caspase-3/7 induction in CHO-K1 cells by small molecules, qHTS assay (AID 1346980); further: on the % scale 0 is the no-effect control and ±100 the full control effect; nearly all actives have a fitted effect of over 15% in size
Summary of the method: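 Wild-type CHO-K1 cells exposed to compounds for 17hr at 37 C, 5% CO2. Caspase-3/7 activity then measured by Caspase-Glo 3/7 luminescence after 30min at room temperature.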

[9] = target: Nuclear receptor subfamily 1 group I member 2 (Homo sapiens) (UniProt O75469); assay: CYP3A4 induction through human pregnane X receptor (PXR) by small molecules, qHTS assay (AID 1346984); further: on the % scale 0 is the no-effect control and ±100 the full control effect; nearly all actives have a fitted effect of over 40% in size
Summary of the method: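 HepG2-derived DPX-2 line carrying PXR plus a CYP3A4-promoter luciferase reporter; cells plated 5 hr, compound-exposed 24 hr at 37C. CYP3A4 activity probed with 3uM (final) Luciferin-IPA for 3hr, then luciferase read after One-Glo.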

[10] = target: Nuclear receptor subfamily 1 group I member 2 (Homo sapiens) (UniProt O75469); assay: Human pregnane X receptor (PXR) activation by small molecules, qHTS assay (AID 1346985); further: nearly all actives have a fitted effect of over 40% in size; further: potency means the concentration at half of the fitted maximal effect
Summary of the method: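 DPX-2 cells (HepG2 co-transfected with a PXR response element and a CYP3A4-promoter luciferase construct) were seeded at 2,000 per well, rested 5 hr at 37C, then exposed to DMSO-dissolved compounds for 24 hr. Activation was read as luciferase luminescence.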

[11] = target: Cytochrome P450 2C19 (Homo sapiens) (UniProt P33261); assay: Cytochrome P450 Family 2 Subfamily C Member 19 (CYP2C19) small molecule antagonists: luciferase reporter qHTS assay (AID 1671197); further: nearly all actives have a fitted effect of over 65% in size; further: potency means the concentration at half of the fitted maximal effect
Summary of the method: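 First, compounds are pinned into enzyme-substrate mix and held 10 min at room temperature. Second, NADPH regeneration solution is added and plates incubate 1 h at 37C. Third, detection reagent is added and luminescence read after 20 min.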

[12] = target: Cytochrome P450 3A4 (Homo sapiens) (UniProt P08684); assay: Cytochrome P450 Family 3 Subfamily A Member 4 (CYP3A4) small molecule antagonists: luciferase reporter qHTS assay (AID 1671201); further: nearly all actives have a fitted effect of over 50% in size; further: potency means the concentration at half of the fitted maximal effect
Summary of the method: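 CYP3A4 activity was followed with a P450-Glo proluciferin substrate. Test compounds in DMSO were preincubated 10 min; NADPH regeneration then ran 1 h, and light output was read 20 min after detection reagent.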

[13] = target: Cytochrome P450 2D6 (Homo sapiens) (UniProt P10635); assay: Cytochrome P450 Family 2 Subfamily D Member 6 (CYP2D6) small molecule antagonists: luciferase reporter qHTS assay (AID 1671196); further: nearly all actives have a fitted effect of over 50% in size; further: potency means the concentration at half of the fitted maximal effect
Summary of the method: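 Luminogenic proluciferin substrate, CYP2D6 enzyme; 10 min RT preincubation with compound, NADPH regeneration system added, 1 h RT. Stop/detection reagent, 20 min RT, luminescence read (RLU). Signal proportional to CYP activity.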

[14] = target: Nuclear receptor subfamily 1 group I member 2 (Rattus norvegicus) (UniProt Q9R1A7); assay: Rat pregnane X receptor (rPXR) activation by small molecules, qHTS assay (AID 1346983); details: rPXR luciferase reporter cells, One-Glo luminescence, 24 h; max activation: stronger effect = higher value; further: potency means the concentration at half of the fitted maximal effect; nearly all actives have a fitted effect of over 20% in size
Summary of the method: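 Cell-based rPXR activation assay: rPXR cells, 2,000 per well, rested 5hr at 37 C, then exposed to compounds in DMSO for 24 hr at 37 C. Luciferase activity read by One-Glo luminescence after 30 min at room temperature.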

Sequence of Cytochrome P450 2D6 (Homo sapiens) (P10635 whole entry, looked up): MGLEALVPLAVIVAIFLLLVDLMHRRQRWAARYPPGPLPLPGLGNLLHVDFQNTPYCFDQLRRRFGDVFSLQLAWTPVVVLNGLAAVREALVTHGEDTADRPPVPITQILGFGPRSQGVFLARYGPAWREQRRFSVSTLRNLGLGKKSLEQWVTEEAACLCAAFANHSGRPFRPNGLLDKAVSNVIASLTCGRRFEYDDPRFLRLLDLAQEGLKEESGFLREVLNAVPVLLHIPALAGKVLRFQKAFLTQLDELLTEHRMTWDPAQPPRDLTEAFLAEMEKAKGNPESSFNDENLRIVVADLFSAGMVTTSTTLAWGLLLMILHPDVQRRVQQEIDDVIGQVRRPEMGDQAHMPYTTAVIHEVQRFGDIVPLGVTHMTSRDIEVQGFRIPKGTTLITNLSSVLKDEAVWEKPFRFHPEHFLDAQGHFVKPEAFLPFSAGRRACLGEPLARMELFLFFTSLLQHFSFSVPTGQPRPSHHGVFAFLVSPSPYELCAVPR
Sequence of Nuclear receptor subfamily 1 group I member 2 (Homo sapiens) (O75469 whole entry, looked up): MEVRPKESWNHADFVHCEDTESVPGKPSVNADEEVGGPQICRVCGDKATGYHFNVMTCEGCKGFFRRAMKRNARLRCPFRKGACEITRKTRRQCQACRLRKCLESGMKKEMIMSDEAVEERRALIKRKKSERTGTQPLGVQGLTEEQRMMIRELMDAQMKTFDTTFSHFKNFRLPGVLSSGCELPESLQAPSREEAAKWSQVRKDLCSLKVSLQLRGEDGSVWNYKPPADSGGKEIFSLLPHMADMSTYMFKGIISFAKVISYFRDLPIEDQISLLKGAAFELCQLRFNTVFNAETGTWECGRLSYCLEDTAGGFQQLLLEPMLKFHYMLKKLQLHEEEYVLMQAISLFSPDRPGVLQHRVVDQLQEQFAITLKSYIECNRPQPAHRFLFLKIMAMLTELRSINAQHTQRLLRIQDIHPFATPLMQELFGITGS
Sequence of Voltage-gated inwardly rectifying potassium channel KCNH2 (Homo sapiens) (Q12809 whole entry, looked up): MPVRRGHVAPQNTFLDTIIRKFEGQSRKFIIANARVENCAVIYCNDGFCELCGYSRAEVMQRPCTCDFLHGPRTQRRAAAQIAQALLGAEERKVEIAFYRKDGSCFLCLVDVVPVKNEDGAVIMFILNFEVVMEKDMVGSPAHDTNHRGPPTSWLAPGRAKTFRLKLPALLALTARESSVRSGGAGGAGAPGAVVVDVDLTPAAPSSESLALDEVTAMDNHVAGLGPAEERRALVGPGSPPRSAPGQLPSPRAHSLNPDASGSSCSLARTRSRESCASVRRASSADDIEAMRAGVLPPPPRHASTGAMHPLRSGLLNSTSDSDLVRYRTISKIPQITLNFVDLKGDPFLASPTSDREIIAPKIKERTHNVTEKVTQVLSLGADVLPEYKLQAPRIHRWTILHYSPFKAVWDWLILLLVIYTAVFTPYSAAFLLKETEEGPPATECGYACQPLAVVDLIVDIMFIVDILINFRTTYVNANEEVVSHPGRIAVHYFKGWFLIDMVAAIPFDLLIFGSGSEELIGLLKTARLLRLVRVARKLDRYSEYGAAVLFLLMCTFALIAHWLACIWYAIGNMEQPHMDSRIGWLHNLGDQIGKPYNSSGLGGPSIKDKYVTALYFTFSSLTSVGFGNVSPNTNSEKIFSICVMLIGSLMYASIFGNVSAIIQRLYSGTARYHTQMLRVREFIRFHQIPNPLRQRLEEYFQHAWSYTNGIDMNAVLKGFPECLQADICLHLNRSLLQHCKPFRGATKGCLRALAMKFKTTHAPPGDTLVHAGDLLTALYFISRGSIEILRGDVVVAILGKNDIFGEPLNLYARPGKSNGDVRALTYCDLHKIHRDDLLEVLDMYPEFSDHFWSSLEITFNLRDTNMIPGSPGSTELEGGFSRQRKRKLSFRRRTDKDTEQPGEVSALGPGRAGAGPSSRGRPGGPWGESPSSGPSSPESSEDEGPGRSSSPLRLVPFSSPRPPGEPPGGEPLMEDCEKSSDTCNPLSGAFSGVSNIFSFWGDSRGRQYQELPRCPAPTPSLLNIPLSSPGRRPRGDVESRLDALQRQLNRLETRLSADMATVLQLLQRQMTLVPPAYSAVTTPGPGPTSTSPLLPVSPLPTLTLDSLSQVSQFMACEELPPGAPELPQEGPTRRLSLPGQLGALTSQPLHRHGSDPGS
Sequence of Cytochrome P450 1A2 (Homo sapiens) (P05177 whole entry, looked up): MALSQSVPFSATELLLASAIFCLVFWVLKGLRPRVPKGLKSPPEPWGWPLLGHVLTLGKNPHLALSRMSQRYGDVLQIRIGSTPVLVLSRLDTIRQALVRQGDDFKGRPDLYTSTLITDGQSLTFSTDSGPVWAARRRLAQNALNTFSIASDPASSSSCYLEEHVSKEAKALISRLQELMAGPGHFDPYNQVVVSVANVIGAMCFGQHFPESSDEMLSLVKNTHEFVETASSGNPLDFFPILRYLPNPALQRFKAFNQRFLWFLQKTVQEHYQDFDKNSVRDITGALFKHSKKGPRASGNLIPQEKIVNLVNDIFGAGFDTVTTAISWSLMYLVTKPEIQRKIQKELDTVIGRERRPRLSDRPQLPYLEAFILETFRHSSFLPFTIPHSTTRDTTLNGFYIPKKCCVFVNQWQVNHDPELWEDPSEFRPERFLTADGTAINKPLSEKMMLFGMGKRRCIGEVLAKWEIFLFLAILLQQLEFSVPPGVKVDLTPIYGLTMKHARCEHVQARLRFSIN
Sequence of Cytochrome P450 2C19 (Homo sapiens) (P33261 whole entry, looked up): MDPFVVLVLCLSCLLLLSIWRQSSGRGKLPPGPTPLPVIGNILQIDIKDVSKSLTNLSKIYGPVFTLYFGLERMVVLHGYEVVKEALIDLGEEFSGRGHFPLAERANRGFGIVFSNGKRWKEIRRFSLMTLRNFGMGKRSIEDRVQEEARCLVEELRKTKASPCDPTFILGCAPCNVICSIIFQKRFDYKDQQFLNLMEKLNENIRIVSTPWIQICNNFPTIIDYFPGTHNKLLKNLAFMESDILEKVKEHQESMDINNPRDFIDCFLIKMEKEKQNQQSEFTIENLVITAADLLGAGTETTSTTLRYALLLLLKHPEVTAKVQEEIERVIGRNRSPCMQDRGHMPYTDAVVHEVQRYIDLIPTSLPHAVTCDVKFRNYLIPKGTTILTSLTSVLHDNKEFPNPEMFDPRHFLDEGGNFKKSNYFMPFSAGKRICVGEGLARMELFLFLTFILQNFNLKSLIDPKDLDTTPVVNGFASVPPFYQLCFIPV
Sequence of Cytochrome P450 2C9 (Homo sapiens) (P11712 whole entry, looked up): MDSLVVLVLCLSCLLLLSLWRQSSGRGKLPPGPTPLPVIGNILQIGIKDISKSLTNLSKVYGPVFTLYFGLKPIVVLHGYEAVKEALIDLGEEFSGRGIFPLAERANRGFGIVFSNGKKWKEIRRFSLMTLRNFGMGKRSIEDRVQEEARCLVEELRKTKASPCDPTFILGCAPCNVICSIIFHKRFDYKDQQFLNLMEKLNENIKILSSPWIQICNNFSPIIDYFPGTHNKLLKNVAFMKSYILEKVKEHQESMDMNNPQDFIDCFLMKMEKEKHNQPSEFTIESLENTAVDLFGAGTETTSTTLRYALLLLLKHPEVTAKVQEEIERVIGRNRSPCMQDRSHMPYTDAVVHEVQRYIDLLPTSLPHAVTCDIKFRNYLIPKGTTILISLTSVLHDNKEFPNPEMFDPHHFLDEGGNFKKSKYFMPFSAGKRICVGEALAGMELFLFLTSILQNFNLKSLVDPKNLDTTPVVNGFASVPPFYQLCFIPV
Sequence of Cytochrome P450 3A4 (Homo sapiens) (P08684 whole entry, looked up): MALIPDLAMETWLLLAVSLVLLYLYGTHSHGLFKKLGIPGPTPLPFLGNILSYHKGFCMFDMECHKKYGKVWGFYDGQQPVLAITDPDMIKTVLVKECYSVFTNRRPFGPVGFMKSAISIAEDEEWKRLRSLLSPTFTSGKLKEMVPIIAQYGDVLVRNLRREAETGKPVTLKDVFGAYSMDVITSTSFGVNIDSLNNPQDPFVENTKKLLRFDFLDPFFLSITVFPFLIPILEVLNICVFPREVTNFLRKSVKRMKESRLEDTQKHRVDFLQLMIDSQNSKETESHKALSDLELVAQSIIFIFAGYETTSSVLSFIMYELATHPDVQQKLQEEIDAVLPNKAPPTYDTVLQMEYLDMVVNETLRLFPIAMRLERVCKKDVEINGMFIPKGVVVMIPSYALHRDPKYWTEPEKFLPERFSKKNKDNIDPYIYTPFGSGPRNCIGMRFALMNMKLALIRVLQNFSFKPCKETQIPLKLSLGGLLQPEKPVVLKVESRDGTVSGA
Sequence of Nuclear receptor subfamily 1 group I member 2 (Rattus norvegicus) (Q9R1A7 whole entry, looked up): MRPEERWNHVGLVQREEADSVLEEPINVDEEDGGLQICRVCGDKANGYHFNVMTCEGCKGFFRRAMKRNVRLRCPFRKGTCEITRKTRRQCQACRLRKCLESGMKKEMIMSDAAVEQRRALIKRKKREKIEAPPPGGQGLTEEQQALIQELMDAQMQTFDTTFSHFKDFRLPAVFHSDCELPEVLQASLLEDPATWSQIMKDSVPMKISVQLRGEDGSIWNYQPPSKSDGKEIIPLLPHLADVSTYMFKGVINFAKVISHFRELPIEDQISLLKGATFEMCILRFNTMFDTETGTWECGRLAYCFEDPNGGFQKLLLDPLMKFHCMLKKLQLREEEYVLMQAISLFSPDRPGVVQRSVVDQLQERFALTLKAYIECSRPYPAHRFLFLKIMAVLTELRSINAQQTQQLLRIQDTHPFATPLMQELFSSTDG

CC(COc1ccc(C(C)(C)C)cc1)OS(=O)OCCCl (centres undefined)
inactive: Potency [1] | Potency [5] | Potency [6] | Potency [7]
active: Potency [2] 10.9 µM | Potency [3] 15.4 µM | Potency [4] 9.74 µM

O=C(O)C(Cc1cc(I)c(O)c(I)c1)c1ccccc1 (centres undefined)
active: Potency [5] 9.77 µM | Potency [6] 24.5 µM
inactive: Potency [1] | outcome [8] | Potency [3] | Potency [4] | Potency [9] | Potency [10] | Potency [11] | Potency [7] | Potency [12]

COc1ccc(CCC(=O)c2c(O)cc(O[C@@H]3O[C@H](CO)[C@@H](O)[C@H](O)[C@H]3O[C@@H]3O[C@@H](C)[C@H](O)[C@@H](O)[C@H]3O)cc2O)cc1O
active: Potency [5] 25.3 µM
inactive: Potency [1] | Potency [2] | Potency [3] | Potency [4] | Potency [11] | Potency [7]

C[N+](C)(C)CCOC(N)=O
inactive: Potency [1] | Potency [2] | Potency [3] | Potency [4] | Potency [9] | Potency [10] | Potency [13] | Potency [11] | Potency [5] | Potency [6] | Potency [7] | Potency [12]

O=c1[nH]c2ccc(S(=O)CCN3CCC(Cc4ccc(F)cc4)CC3)cc2o1 (centres undefined)
active: Potency [2] 54.5 µM | Potency [13] 35.6 µM | Potency [11] 56.4 µM | Potency [7] 4.36 µM
inactive: Potency [1] | Potency [4] | Potency [5] | Potency [6]

CCCCC(=O)O[C@]1(C(=O)CO)CC[C@H]2[C@@H]3CCC4=CC(=O)CC[C@]4(C)[C@H]3[C@@H](O)C[C@@]21C
active: Potency [4] 26.6 µM | Potency [14] 6.31 µM | Potency [12] 3.47 µM
inactive: Potency [1] | Potency [2] | Potency [3] | Potency [9] | Potency [10] | Potency [13] | Potency [11] | Potency [6] | Potency [7]

C1COCO1
inactive: Potency [1] | Potency [2] | Potency [3] | Potency [4] | Potency [13] | Potency [11] | Potency [6] | Potency [7]

CC#N
inactive: Potency [1] | Potency [2] | Potency [3] | Potency [4] | Potency [11] | Potency [5] | Potency [6] | Potency [7] | Potency [12]

CC(=O)[C@H]1CC[C@H]2[C@@H]3C[C@H](C)C4=CC(=O)CC[C@]4(C)[C@H]3[C@@H](O)C[C@]12C
inactive: Potency [1] | outcome [8] | Potency [3] | Potency [9] | Potency [10] | Potency [13] | Potency [6] | Potency [7]
active: Potency [4] 13.3 µM | Potency [14] 2.51 µM | Potency [5] 1.23 µM

CN(C)C(=O)Nc1ccc(Oc2ccc(Cl)cc2)cc1
active: Potency [2] 54.5 µM | Potency [4] 10.9 µM | Potency [11] 17.8 µM | Potency [5] 35.6 µM | Potency [6] 12.6 µM
inactive: Potency [1] | outcome [8] | Potency [7]

CC(C)CCCC(=O)O
inactive: Potency [1] | outcome [8] | Potency [3] | Potency [4] | Potency [13] | Potency [11] | Potency [5] | Potency [6] | Potency [7]

CCCCCC=CCC=CCCCCCCCC(=O)OCC
inactive: Potency [1] | outcome [8] | Potency [3] | Potency [9] | Potency [10] | Potency [13]
active: Potency [4] 29.8 µM | Potency [11] 21.9 µM | Potency [5] 15.5 µM | Potency [6] 27.5 µM

N#C/C(=C1/SC[C@@H](c2ccc(Cl)cc2Cl)S1)n1ccnc1
active: Potency [13] 0.219 µM | Potency [11] 0.389 µM | Potency [5] 0.389 µM | Potency [6] 0.288 µM | Potency [7] 3.01 µM
inactive: Potency [1] | outcome [8] | Potency [3] | Potency [4]

C=CCCCCCCCCCCCCCCCC
inactive: caspase activation [1] -6.49% [at 8.39 µM] | activity change, negative = cytotoxicity [2] 7.02% [at 8.39 µM] | activity change, negative = cytotoxicity [3] -1.16% [at 8.39 µM] | activation [4] -1.52% [at 8.39 µM] | activity change, negative = inhibition [11] 5.26% [at 10.5 µM] | activity change, negative = inhibition [5] 3.76% [at 10.5 µM] | activity change, negative = inhibition [6] -11.2% [at 10.5 µM] | activity change, negative = inhibition [7] -0.108% [at 6.97 µM]

CC(=O)Oc1ccc2c(c1)CC[C@@H]1[C@@H]2CC[C@]2(C)[C@@H](O)CC[C@@H]12
inactive: Potency [1] | outcome [8] | Potency [3] | Potency [9] | Potency [13] | Potency [5] | Potency [7]
active: Potency [4] 26.6 µM | Potency [11] 24.5 µM

O=C1OCCN1/N=C/c1ccc([N+](=O)[O-])o1
inactive: Potency [1] | outcome [8] | Potency [3] | Potency [4] | Potency [10]

Nc1nc(Cl)nc2c1ncn2[C@@H]1O[C@H](CO)[C@@H](O)[C@@H]1F
inactive: Potency [1] | outcome [8] | Potency [3] | Potency [13] | Potency [11] | Potency [5] | Potency [6] | Potency [7] | Potency [12]
active: Potency [4] 0.531 µM | Potency [10] 1 µM

CCN(CC)CCNC(=O)c1ccc(NC(C)=O)cc1
active: Potency [13] 17.4 µM
inactive: Potency [1] | Potency [2] | Potency [3] | Potency [4] | Potency [9] | Potency [10] | Potency [5] | Potency [6] | Potency [12]

CCC(C(=O)OCCN(CC)CC)c1ccccc1 (centres undefined)
inactive: Potency [1] | outcome [8] | Potency [3] | Potency [4] | Potency [11] | Potency [5] | Potency [7] | Potency [12]
active: Potency [13] 3.09 µM | Potency [6] 11.5 µM

O=C(Nc1ccccc1)Nc1ccccc1
active: Potency [4] 4.88 µM | Potency [13] 28.4 µM | Potency [11] 4.5 µM | Potency [5] 22.6 µM | Potency [6] 17.9 µM
inactive: Potency [1] | outcome [8] | Potency [3] | Potency [7] | Potency [12]

Reference: PubChem BioAssay (Tox21)
